# Assay outcomes from PubChem.
# Only some compounds are listed: those with a hit (about 1.2% of all), similar ones and a draw of the others.
# B2AR arrestin: recruits beta-arrestin to the human beta2-adrenergic receptor; P07550; beta-arrestin recruitment to beta2AR, cell-based reporter; Potency, µM (series often up to 46.1 µM), without a hit: at the top dose activation, hits mostly activators; 0.02% of 330,000 active; AID 492947;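 note: 0% = DMSO controls and full agonism = EC100 isoproterenol or metaproterenol; nearly all actives have a fitted effect of over 65% in size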
# BRCA1 expr act: increases BRCA1 expression; 1.1% of 380,000 active; AID 624202; MCF7-BRCA1-FFLuc reporter, luminescence, 48 h; response scale: scaled: vehicle 0%, 10 µM genistein 100%; Potency, µM (titrated, usually from 46.1 µM), for the others: at the top dose activation, usual class: activators; note: nearly all actives have a fitted effect of over 80% in size
#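 MCF7-BRCA1-FFLuc cells, 2000/well in phenol-red-free MEM, attached 2 h then treated 48 h at 37 C. Luciferase luminescence read 15 min after reagent; normalized to genistein maximum activation (10microM) and DMSO, concentration-response fitted.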
# ERG-DNA inh: inhibitors of human ERG Ets domain-DNA interaction | 0.028% of 370,000 active | Potency, µM (top dose mostly 76.9 µM), for inactives: top-dose FP activity, negative = inhibition, most hits filed as inhibitors | fluorescence polarization, His-ERG Ets domain / labelled DNA | AID 624246 | P11308; active = well fitted inhibition curve with a large enough effect in the polarisation, with a control signal flat; inconclusive = small, poorly fitted or top-dose-only effect, or effect the other way, or a change in a side signal; inactive = no such curve, though single readings can be large or run the other way; the % refers to the polarisation;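 note: polarization taken with two DNA probes labelled with fluorescein and Texas red; % of control where 0% means no effect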
# Target sequence (P11308 whole entry, looked up, the tested form may be a part): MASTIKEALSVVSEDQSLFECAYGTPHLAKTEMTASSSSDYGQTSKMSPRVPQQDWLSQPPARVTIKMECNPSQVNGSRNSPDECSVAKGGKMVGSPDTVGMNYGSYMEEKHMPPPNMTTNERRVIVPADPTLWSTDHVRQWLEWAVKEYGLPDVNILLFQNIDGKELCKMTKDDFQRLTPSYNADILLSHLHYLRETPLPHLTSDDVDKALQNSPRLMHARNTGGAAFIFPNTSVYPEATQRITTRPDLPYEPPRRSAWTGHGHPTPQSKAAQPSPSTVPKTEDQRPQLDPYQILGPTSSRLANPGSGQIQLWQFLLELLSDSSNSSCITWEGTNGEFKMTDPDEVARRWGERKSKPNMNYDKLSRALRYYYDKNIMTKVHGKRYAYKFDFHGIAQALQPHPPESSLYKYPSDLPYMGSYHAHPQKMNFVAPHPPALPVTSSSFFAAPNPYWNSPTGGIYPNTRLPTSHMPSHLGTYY
#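 His-tagged ERG Ets domain (1 uM in the protein solution; 300mM KCl, 50mM Tris-HCl, 1mM EDTA, 1mM DTT, pH 7.5) received compound, then a probe mix of 5 nM fluorescein-DNA and 100nM Texas-615-DNA. Fluorescence polarization was read for both dyes.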
# Mito fusion act: mitochondrial division inhibition or fusion activation; AID 485298; 0.23% of 320,000 active; S. cerevisiae fusion-defective mutant growth rescue, CellTiterGlo 48 h; Potency, µM (top dose mostly 46.1 µM), for inactives: top-dose growth rescue (activation), hits mostly activators; note: % of control where 0% means no effect; nearly all actives have a fitted effect of over 45% in size
#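 Growth-rescue viability read-out: after 48 h at the non-permissive 37C in glycerol/ethanol YPEG, yeast mitochondrial fusion mutants are measured by CellTiterGlo luminescence; compounds (23 nl pinned per well) restoring growth score as division inhibitors or fusion activators.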
# Starred values were filed as active, the others as inactive; ? = inconclusive; . = no result given; ! = not active in a repeat; [ ] = remark or other dose. Unless noted, calls come from the whole dose curve; as a rule, active = well fitted curve in the direction sought with a large enough effect; inconclusive = small, poorly fitted or top-dose-only effect, or another doubt; inactive = no such curve, though single readings can be large; an effect the other way counts as inactive or inconclusive. Potency is the fitted concentration of half-maximal effect.
SMILES,B2AR arrestin,BRCA1 expr act,ERG-DNA inh,Mito fusion act
Cc1ccc(CSc2nnc(-c3ccco3)o2)cc1,1%,5µM*,1%,1%
COc1ccc(C(=O)NCCS(=O)(=O)NCCc2ccccc2)cc1,-3%,4.5µM*,1%,6%
O=Nc1c(-c2c(O)[nH]c3cc(Br)ccc23)[nH]c2ccccc12,-1%,-61%,91%,1.8µM*!
CC(=O)c1cccc(NC(=O)c2cccn2-c2nnc(N3CCCCC3)s2)c1,.,.,-3%,.
N#Cc1cccc(NC(=O)c2cc3c(s2)-c2ccc(Cl)cc2SC3)c1,.,.,2%,.
COc1cccc(C(=O)Nc2nnc(-c3ccccc3)s2)c1OC,0%,1.8µM*,11%,9%
COc1ccc(C2=CC(c3ccc(OC)c(OC)c3)NC(=S)N2)cc1 (stereo not drawn),0%,-13%,-2%,-7%
COc1cccc(OCc2cc(C(=O)NCCc3cccc(C)n3)no2)c1,-1%,0%,4%,-1%
COc1ccc(CC(=O)Nc2nnc(C(C)C)s2)cc1,0%,15%,2%,-3%
C#Cc1cccc(NC(=O)c2ccc(Cl)cc2Cl)c1,-1%,1.8µM*,-8%,6%
COc1cc(/C=N\NC(C)=O)ccc1OC/C=C/c1ccccc1,-1%,4%,10%,3%
CCOCCCN(Cc1ccco1)S(=O)(=O)c1cc2c(cc1Cl)NC(=O)CO2,.,.,6%,.
Nc1nc(Cl)nc2c1ncn2[C@@H]1O[C@H](COP(=O)(O)OP(=O)(O)OP(=O)(O)O)[C@@H](O)[C@H]1O,.,.,.,-49%
COc1ccc(/C=C/C(=O)Nc2cccc(C(C)=O)c2)cc1,0%,4.5µM*,3%,-4%
COc1cccc(-c2cnc(C(O)c3ccc(F)cc3)[nH]2)c1 (stereo not drawn),.,13µM*,.,.
CC(C)c1ccc(NC(=O)Cn2c(=O)n(CC3CCC(C(=O)NCCc4ccccc4)CC3)c(=O)c3ccccc32)cc1 (stereo not drawn),.,14%,-2%,.
COc1ccc(C(=O)Cc2nnc(C)s2)cc1,0%,7.1µM*,.,-3%
Cc1nn(C)c(C)c1N1C(=O)c2cccc3c(N)ccc(c23)C1=O,1%,-16%,35µM*,6%
O=C(CSc1ccccn1)Nc1ccc2c(c1)CCC2,0%,10µM*,0%,1%
O=C1OC(c2ccc(Br)cc2)=N/C1=C\N1CCCCC1,-2%,?,-9%,-5%
O=C1Nc2ccccc2Nc2ncccc21,0%,-17%,-21%,-5%
Cc1nn(-c2ccccc2)c(/N=C/c2ccc(O)cc2)c1-c1ccccc1,0%,5.6µM*,42%,-3%
c1ccc(-n2cnnc2SCc2cn3ccsc3n2)cc1,-1%,0%,9%,-1%
COc1ccccc1CNC(=O)C(Cc1ccccc1)NS(=O)(=O)c1ccc2c(c1)CCN2C(C)=O (stereo not drawn),.,.,-3%,.
CCOC(=O)c1c(C)[nH]c(C)c1S(=O)(=O)N1CCCC(C(=O)N2CCN(c3cccc(C)c3C)CC2)C1 (stereo not drawn),.,.,2%,.
SMILES,B2AR arrestin,BRCA1 expr act,ERG-DNA inh,Mito fusion act
Brc1ccc(-c2csc(N3CCOCC3)n2)cc1,0%,11µM*,-5%,-16%
CCOc1ccc(N2C(=O)CCC2=O)cc1,0%,2%,5%,-2%
CC(=O)Nc1cccc(N(C)S(C)(=O)=O)c1,0%,11%,8%,-5%
O=C(O)c1ccc(CSc2nc3ccccc3o2)cc1,0%,14%,-10%,4%
N=C(N)SCc1ccc(Cl)cc1Cl,7%,-57%,-3%,2%
CC(=O)c1cc(C#N)c(SCCC(C)C)nc1C,0%,19%,-16%,?
COc1ccc(C(=O)N2CCn3c2nc2ccccc23)cc1,0%,13µM*,0%,15%
CSCc1ccc(C(=O)NCc2ccc(C)cc2)cc1,0%,50%,-4%,-6%
O=C1OCc2ccc(NC(=O)c3c(F)cccc3Cl)cc21,0%,30%,-11%,-2%
O=C(O)c1ccc(/C=N/N2CCN(c3ccccc3)CC2)cc1,0%,4.5µM*,-4%,2%
Cc1cc(Cl)ccc1OCC(=O)N1CCN(c2ncccn2)CC1,0%,10%,4%,18%
C=CC(=O)N1CCC[C@@H](n2nc(-c3ccc(Oc4ccccc4)cc3)c3c(N)ncnc32)C1,.,-65%[92.2 µM],.,.
Cc1ccc(-c2cc(C(=O)NCc3ccco3)no2)cc1,0%,4µM*,-1%,-9%
Cc1ccc(CNC(=O)c2nnn(Cc3ccc(F)cc3)c2N)cc1,.,.,-2%,.
Cc1ccc(Cc2cn3cc(-c4ccc(F)cc4)nc3s2)cc1,.,2.2µM*,7%,.
CC1CCC(NC(=O)CCNC(=O)c2ccc(Br)cc2)CC1 (stereo not drawn),0%,4.5µM*,0%,3%
Cc1cnc(/C=C/c2ccc(N(C)C)cc2)cn1,.,-8%,.,.
COC(=O)c1ccc(COC(=O)c2cccnc2Cl)cc1,5%,13µM*,1%,1%
Cc1cc(/C=N/NC(=O)c2ccccn2)c(C)n1-c1cccc([N+](=O)[O-])c1,0%,10µM*,3%,12%
COc1ccc(Nc2ncnc3ccccc23)cc1,0%,7.9µM*,1%,1%
Cc1ccc(OCc2ccc(C(=O)Nc3nccs3)o2)cc1,9%,99%,4%,-7%
O=[N+]([O-])c1ccc(Nc2nc(N/N=C/c3cccc(F)c3)nc(N3CCCC3)n2)cc1,0%,-54%,-4%,16µM*
O=C(Nc1ccc(Cl)cc1)OCc1cncs1,0%,11µM*,-2%,0%
CCc1nnc(NC(=O)c2cccc(NC(=O)C(C)C)c2)s1,0%,11µM*,3%,4%
COc1ccc(C(=O)Nc2nc(-c3cccs3)cs2)cc1,.,-7%,5%,?
SMILES,B2AR arrestin,BRCA1 expr act,ERG-DNA inh,Mito fusion act
Cc1ccc2c(c1)sc1nc(=O)n(-c3ccc(Cl)cc3)c(=O)n12,0%,-42%,4%,4%
O=C(/C=C/c1ccc(O)c(O)c1)OCCc1ccccc1,.,12%,-4%,2.6µM*
C=CCc1c(C)nc2c(-c3ccccc3)cnn2c1N1CCOCC1,0%,2.2µM*,2%,-18%
COc1ccc(OC)c(CNS(=O)(=O)c2ccc(-c3coc(C)n3)cc2)c1,.,-5%,-5%,.
CC(=O)OCC(=O)[C@H]1CC[C@H]2[C@@H]3CCC4=CC(=O)CC[C@]4(C)[C@H]3CC[C@]12C,-1%,0%,-2%,12%
COc1ccc(N2CCN(c3csc4ccccc4c3=O)CC2)cc1,.,.,2%,.
Cc1ccc(Cn2ccc(=O)c(OCc3ccccc3)c2C)cc1,0%,11µM*,3%,-2%
Cn1c(-c2ccc(F)cc2)cc2onc(-c3c(F)cccc3Cl)c2c1=O,0%,2µM*,7%,.
O=C(CSc1nc2ccccc2n1-c1ccccc1)Nc1ncc(Cl)cc1Cl,1%,-14%,-6%,20µM*
O=C(N[C@@H](Cc1ccccc1)C(=O)NC1CCCCCC1)c1ccco1,-1%,11µM*,1%,5%
Cc1ccc(-c2cc(C(=O)NCc3ccccn3)no2)cc1,0%,11µM*,.,4%
